Source: PubChem BioAssay (EPA / NIEHS)
Active and inactive are the calls of the source. The calls were made as follows: active = hit-call score of the fitted dose curve at least 0.9, where 1 is the maximum; inactive = score below 0.9.

Experiments:
Conditions in all cases: mRNA level, 48 h; actives raise or lower the signal
[1] = read-out: catalase (CAT), CAT (gene 847); assay: LTEA_HepaRG_CAT: Life Technologies and Expression Analysis (LTEA) Assay for catalase (CAT) using HepaRG (AID 2283452);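 as to AC50: TaqMan qRT-PCR signal normalized to ACTB GAPDH and POLR2A housekeeping genes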
Summary of the method: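 Differentiated HepaRG cells in serum-free induction medium were dosed 48 h in duplicate, eight half-log concentrations from 100 uM in 0.5% DMSO. Transcript measured by TaqMan qRT-PCR, normalised to ACTB/GAPDH/POLR2A, fitted bidirectionally against DMSO.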

[2] = read-out: flavin-containing dimethylaniline monooxygenases 3 (FMO3), FMO3 (gene 2328); assay: LTEA_HepaRG_FMO3: Life Technologies and Expression Analysis (LTEA) Assay for flavin-containing dimethylaniline monooxygenases 3 (FMO3) using HepaRG (AID 2283453);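 as to AC50: FMO3 transcript by TaqMan qRT-PCR normalized to ACTB GAPDH and POLR2A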
Summary of the method: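 Eight-point concentration-response in serum-free HepaRG cultures (top 100 uM, 0.5% DMSO, 48 h). Read-out: FMO3 mRNA level normalized to three endogenous control genes, fitted bidirectionally versus vehicle.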

[3] = read-out: Cytochrome P450 (CYP1A1), CYP1A1 (gene 1543); assay: LTEA_HepaRG_CYP1A1: Life Technologies and Expression Analysis (LTEA) Assay for Cytochrome P450 (CYP1A1) using HepaRG (AID 2283454)
Summary of the method: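 Induction of CYP1A1 mRNA in a human hepatic cell line was measured 48 h after dosing, with 1 mM phenobarbital as induction positive control and 0.5% DMSO vehicle as baseline for bidirectional curve fitting.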

[4] = read-out: CFLAR gene, CFLAR (gene 8837); assay: LTEA_HepaRG_CFLAR: Life Technologies and Expression Analysis (LTEA) Assay for CFLAR gene using HepaRG (AID 2283455)
Summary of the method: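 Gain- or loss-of-signal changes in CFLAR transcript were fitted bidirectionally relative to 0.5% DMSO. Cells (HepaRG, duplicate wells) were dosed for 48 h across eight half-log concentrations topping at 100 uM; quantitation by TaqMan qRT-PCR.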

[5] = read-out: Forkhead box O1 (FOXO1), FOXO1 (gene 2308); assay: LTEA_HepaRG_FOXO1: Life Technologies and Expression Analysis (LTEA) Assay for Forkhead box O1 (FOXO1) using HepaRG (AID 2283456)
Summary of the method: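 Using one lot of HepaRG hepatic cells kept in 0.5% DMSO, the team applied test chemicals in duplicate, half-log dilutions from 100 uM, for 48 h. Expression, normalised to ACTB/GAPDH/POLR2A, was compared with vehicle in either direction.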

[6] = read-out: growth arrest and DNA damage 45 (GADD45A), GADD45A (gene 1647); assay: LTEA_HepaRG_GADD45A: Life Technologies and Expression Analysis (LTEA) Assay for growth arrest and DNA damage 45 (GADD45A) using HepaRG (AID 2283458)
Summary of the method: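 HepaRG, 48 h exposure, 8 conc. (top 100 uM, half-log steps), 0.5% DMSO vehicle, duplicates. Read-out: qRT-PCR mRNA level, housekeeping-normalized (ACTB/GAPDH/POLR2A). Curves fit bidirectionally vs DMSO baseline.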

[7] = read-out: Forkhead box O3 (FOXO3), FOXO3 (gene 2309); assay: LTEA_HepaRG_FOXO3: Life Technologies and Expression Analysis (LTEA) Assay for Forkhead box O3 (FOXO3) using HepaRG (AID 2283459)
Summary of the method: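 Gene-expression endpoint: FOXO3 transcript level by qRT-PCR in HepaRG cultures treated 48 h with chemicals up to 100 uM (half-log, 0.5% DMSO vehicle).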

[8] = read-out: ABC Transporter (ABCB1), ABCB1 (gene 5243); assay: LTEA_HepaRG_ABCB1: Life Technologies and Expression Analysis (LTEA) Assay for ABC Transporter (ABCB1) using HepaRG (AID 2283460)
Summary of the method: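 Human liver HepaRG line treated 48 h with up to 100 uM compound (eight half-log points, 0.5% DMSO); ABCB1 mRNA change fitted bidirectionally against DMSO controls.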

[9] = read-out: growth arrest and DNA damage 45 (GADD45B), GADD45B (gene 4616); assay: LTEA_HepaRG_GADD45B: Life Technologies and Expression Analysis (LTEA) Assay for growth arrest and DNA damage 45 (GADD45B) using HepaRG (AID 2283461)
Summary of the method: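 Values are bidirectional concentration-response fits against 0.5% DMSO controls. Underlying data: qRT-PCR mRNA levels in human HepaRG liver cells treated 48 h in serum-free induction medium, eight concentrations topping at 100 uM.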

[10] = read-out: ABC Transporter (ABCC3), ABCC3 (gene 8714); assay: LTEA_HepaRG_ABCC3: Life Technologies and Expression Analysis (LTEA) Assay for ABC Transporter (ABCC3) using HepaRG (AID 2283462)
Summary of the method: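 Differentiated HepaRG liver cells receive test chemicals at eight concentrations (max 100 uM) for 48 h. Expression of ABCC3 is quantified by qRT-PCR against ACTB, GAPDH and POLR2A, and activity is fitted in both directions against the DMSO control.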

[11] = read-out: ABC Transporter (ABCB11), ABCB11 (gene 8647); assay: LTEA_HepaRG_ABCB11: Life Technologies and Expression Analysis (LTEA) Assay for ABC Transporter (ABCB11) using HepaRG (AID 2283463)
Summary of the method: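 Using HepaRG cultures held in 0.5% DMSO, chemicals were tested at half-log dilutions from 100 uM for 48 h. Induction or suppression of ABCB11 mRNA, normalized to ACTB, GAPDH and POLR2A, was fitted bidirectionally against vehicle.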

[12] = read-out: ABC Transporter (ABCC2), ABCC2 (gene 1244); assay: LTEA_HepaRG_ABCC2: Life Technologies and Expression Analysis (LTEA) Assay for ABC Transporter (ABCC2) using HepaRG (AID 2283464)
Summary of the method: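 Gene expression of ABCC2 was determined by qRT-PCR in HepaRG cells exposed 48 h to chemicals (highest 100 uM, half-log dilutions). Activity was fitted in both directions relative to 0.5% DMSO vehicle.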

[13] = read-out: Broad substrate specificity ATP-binding cassette transporter ABCG2 (Homo sapiens) (UniProt Q9UNQ0); assay: LTEA_HepaRG_ABCG2: Life Technologies and Expression Analysis (LTEA) Assay for ABC Transporter (ABCG2) using HepaRG (AID 2283465)
Summary of the method: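 Gene expression of ABCG2 in HepaRG liver cells is quantified by qRT-PCR following 48 h exposure across an eight-point series topping at 100 uM. Values come from bidirectional fitting relative to DMSO vehicle.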

[14] = read-out: ATP-citrate lyase (ACLY), ACLY (gene 47); assay: LTEA_HepaRG_ACLY: Life Technologies and Expression Analysis (LTEA) Assay for ATP-citrate lyase (ACLY) using HepaRG (AID 2283466)
Summary of the method: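 ACLY expression changes in human HepaRG liver cells are quantified by qRT-PCR after 48 h exposure to test chemicals (maximum 100 uM, half-log steps). Values are fitted in both directions relative to 0.5% DMSO vehicle.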

[15] = read-out: Peroxisomal acyl-coenzyme A oxidase 1 (ACOX1) gene, ACOX1 (gene 51); assay: LTEA_HepaRG_ACOX1: Life Technologies and Expression Analysis (LTEA) Assay for Peroxisomal acyl-coenzyme A oxidase 1 (ACOX1) gene using HepaRG (AID 2283467)
Summary of the method: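 Human HepaRG hepatic cultures, 48 h treatment with test chemicals up to 100 uM. ACOX1 expression read by qRT-PCR relative to 0.5% DMSO vehicle.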

[16] = read-out: Alkaline Phosphatase, Placental (ALPP) gene, ALPP (gene 250); assay: LTEA_HepaRG_ALPP: Life Technologies and Expression Analysis (LTEA) Assay for Alkaline Phosphatase, Placental (ALPP) gene using HepaRG (AID 2283468)
Summary of the method: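 Expression of ALPP was quantified by qRT-PCR against three housekeeping genes in human HepaRG cultures treated for 48 h with an eight-point concentration series up to 100 uM. Activity in either direction was fitted relative to 0.5% DMSO.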

[17] = read-out: Bcl-2 (BAD) gene, BAD (gene 572); assay: LTEA_HepaRG_BAD: Life Technologies and Expression Analysis (LTEA) Assay for Bcl-2 (BAD) gene using HepaRG (AID 2283469)
Summary of the method: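 Activity values reflect up- or down-regulation of BAD mRNA in human HepaRG hepatic cells treated 48 h in serum-free medium, with eight-point half-log dosing capped at 100 uM and 0.5% DMSO vehicle.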

[18] = read-out: Bcl-2 (BAX) gene, BAX (gene 581); assay: LTEA_HepaRG_BAX: Life Technologies and Expression Analysis (LTEA) Assay for Bcl-2 (BAX) gene using HepaRG (AID 2283470)
Summary of the method: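 qRT-PCR read-out of BAX mRNA, normalized to three housekeeping genes, after 48 h chemical exposure of human HepaRG cells in serum-free induction medium; eight-point half-log series, top 100 uM, 0.5% DMSO vehicle; bidirectional fit versus DMSO.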

[19] = read-out: adenosine kinase (ADK) gene, ADK (gene 132); assay: LTEA_HepaRG_ADK: Life Technologies and Expression Analysis (LTEA) Assay for adenosine kinase (ADK) gene using HepaRG (AID 2283471)
Summary of the method: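 HepaRG (human liver), 48 h chemical exposure, 8-pt half-log series, top 100 uM, 0.5% DMSO vehicle. Readout: ADK mRNA by qRT-PCR vs housekeeping genes; bidirectional curve fit relative to DMSO baseline.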

Measured: AC50

Broad substrate specificity ATP-binding cassette transporter ABCG2 (Homo sapiens), sequence (Q9UNQ0 whole entry, looked up): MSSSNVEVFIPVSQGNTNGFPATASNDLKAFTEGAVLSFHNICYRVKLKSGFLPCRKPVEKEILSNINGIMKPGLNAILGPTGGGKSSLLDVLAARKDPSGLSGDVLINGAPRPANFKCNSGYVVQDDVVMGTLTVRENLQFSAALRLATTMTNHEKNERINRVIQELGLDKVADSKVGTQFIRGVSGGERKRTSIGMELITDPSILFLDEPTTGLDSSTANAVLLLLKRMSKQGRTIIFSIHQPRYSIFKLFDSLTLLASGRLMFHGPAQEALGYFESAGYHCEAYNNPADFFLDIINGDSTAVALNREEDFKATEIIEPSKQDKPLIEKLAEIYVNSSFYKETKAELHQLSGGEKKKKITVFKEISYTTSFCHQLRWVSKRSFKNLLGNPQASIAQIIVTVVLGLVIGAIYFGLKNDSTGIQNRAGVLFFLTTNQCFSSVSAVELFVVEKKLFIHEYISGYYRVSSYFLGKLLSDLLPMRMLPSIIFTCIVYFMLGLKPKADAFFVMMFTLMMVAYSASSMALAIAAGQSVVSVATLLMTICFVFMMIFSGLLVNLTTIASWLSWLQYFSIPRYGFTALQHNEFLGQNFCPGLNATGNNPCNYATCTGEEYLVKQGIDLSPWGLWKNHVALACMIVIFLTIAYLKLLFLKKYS

CC[C@@H]1C[C@H](N(Cc2cc(C(F)(F)F)cc(C(F)(F)F)c2)C(C)=O)c2cc(C(F)(F)F)ccc2N1C(=O)OC(C)C
inactive: [1] | [2] | [4] | [5] | [6] | [7] | [9] | [10] | [11] | [13] | [14] | [15] | [16] | [17] | [18] | [19]
active: [3] 16.7 µM | [8] 0.429 µM | [12] 0.737 µM

CN1C(=O)CC[C@H]1c1cccnc1
inactive: [1] | [2] | [4] | [5] | [6] | [7] | [8] | [9] | [10] | [11] | [12] | [13] | [14] | [15] | [16] | [17] | [18] | [19]
active: [3] 76.9 µM

Cc1oc2c(NC(=O)c3c(Cl)cccc3Cl)cccc2c1C(C)(C)O
inactive: [4] | [5] | [6] | [7] | [13] | [17] | [19]
active: [1] 29.3 µM | [2] 37.2 µM | [3] 8.74 µM | [8] 80.5 µM | [10] 16.1 µM | [11] 23.8 µM | [12] 33.8 µM | [14] 29.6 µM | [15] 30 µM | [16] 50 µM | [18] 85.9 µM

CC1(C)NC(=O)N(c2ccc([N+](=O)[O-])c(C(F)(F)F)c2)C1=O
inactive: [3] | [4] | [5] | [7] | [12] | [17] | [18] | [19]
active: [2] 76.6 µM | [6] 50 µM | [8] 50 µM | [10] 75.3 µM | [11] 77.1 µM | [13] 29.3 µM | [14] 76.5 µM | [15] 63.7 µM | [16] 50 µM

Cc1ccc(C(C)C)cc1
active: [3] 74.9 µM
inactive: [1] | [2] | [4] | [5] | [6] | [7] | [8] | [10] | [11] | [12] | [13] | [14] | [15] | [16] | [17] | [18] | [19]

CCCCCCCCCCCO
inactive: [1] | [2] | [3] | [4] | [5] | [6] | [7] | [8] | [10] | [11] | [12] | [13] | [14] | [15] | [16] | [17] | [18] | [19]
